Results: PubChem BioAssay (EPA / NIEHS)
Active and inactive are the calls of the source. How the source made its calls: active means hit-call score of the fitted dose curve at least 0.9, where 1 is the maximum; inactive means score below 0.9.

These compounds were tested on Apoptosis regulator Bcl-2 (Homo sapiens) (UniProt P10415) (assay: LTEA_HepaRG_BCL2: Life Technologies and Expression Analysis (LTEA) Assay for Bcl-2 gene using HepaRG (AID 2283475;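 further: BCL2 transcript by TaqMan qRT-PCR normalised to ACTB GAPDH and POLR2A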)). Conditions: mRNA level, 48 h; actives raise or lower the signal.
Sequence of Apoptosis regulator Bcl-2 (Homo sapiens) (P10415 whole entry, looked up): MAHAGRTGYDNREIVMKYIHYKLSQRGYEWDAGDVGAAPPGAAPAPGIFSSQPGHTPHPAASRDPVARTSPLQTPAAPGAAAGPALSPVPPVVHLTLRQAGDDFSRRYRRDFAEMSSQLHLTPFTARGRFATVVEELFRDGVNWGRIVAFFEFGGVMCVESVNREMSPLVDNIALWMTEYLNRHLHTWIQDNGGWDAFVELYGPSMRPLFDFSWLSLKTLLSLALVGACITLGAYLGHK
Method: LTEA_HepaRG is a cell based, multiplexed-readout assay that uses HepaRG, a human liver cell line, with measurements taken at 48 hours after chemical dosing on a 96-well plate.LTEA_HepaRG_BCL2 is one of 102 assay component(s) measured in the LTEA HepaRG cell culture assay. It is a marker of Cell proliferation, survival, death.Data from the assay component LTEA_HepaRG_BCL2 was analyzed into 1 endpoint. This assay endpoint, LTEA_HepaRG_BCL2, was analyzed with bidirectional fitting relative to DMSO as the negative control and baseline of activity. Using a type of inducible reporter, measures of mRNA induction for gain or loss-of-signal activity can be used to understand regulation of transcription factor activity. To generalize the intended target to other relatable targets, this assay endpoint is annotated to the cell cycle intended target family, where the subfamily is Cell proliferation, survival, death.
A total of 1060 chemcials from the ToxCast library were tested in eight-point concentration-response experiments. Cell culture and cytotoxicity assays were conducted at Thermo Fisher Scientific's Custom Services facility (Madison, WI). A single lot of human HepaRG cells (Thermo Fisher Scientific, Frederick, MD) was used for the cell culture experiments. 96-well format collagen type I coated plates of human HepaRG cells were prepared using established methods. Briefly, cryopreserved HepaRG cells were thawed, plated at a density of approximately 100,000 cells/well in HepaRG Thaw, Plate, and General Purpose media (HPRG770, Thermo Fisher Scientific), and incubated for 48 hours. 0.5% DMSO was selected as vehicle control to balance the requisite need of DMSO in HepaRG cultures to maintain differentiation (for example, baseline metabolism, proportions of hepatocytes vs. cholangiocytes), while enabling further hepatic receptor pathway activation (for example, PXR and CAR) in response to chemical exposure. 48 hours after plating, the culture medium was replaced with HepaRG Serum-Free Incudtion Media. Cells were exposed to each test chemical in duplicate and maintained in CO2 incubators for another 48 hours. Chemical plates were thawed to room temperature and 200x concentrations of treatment groups were prepared. 8-point conentration-reponse curves were made with the highest exposure at 100 uM, followed by half-log dilutions, all in 0.5% DMSO. Each test plate contained variouse controls, induction positive controls (1mM phenobarbital), cytotoxicity positive controls ([…] aflatoxin B1), vehicle controls (0.5% DMSO), and total lysis controls (0.5% DMSO). Cell morphology images were taken using an Essen IncuCyte FLR automated microscope, with six 96-well plates imaged in about 24 minutes. Images were captured and exported and JPEG files. Spent culture media was transfered to black-well plates for the LDH assay, and remaining media was sorted at -80 C for later use. Cells were treated with RLT buffer and frozen until shipped for gene expression analysis. Total RNA was isolated from the cell suspension in 75 uL of Buffer RLT (Qiagen, Germantown, MD 20874) by Quintiles/Expression Analysis (Durham, NC) using a custom isolation procedure. Total RNA from each plate well was transferred to a preamplification plate. Fluidigm's 96.96 Dynamic ArrayTM (Fluidigm, Amsterdam, the Netherlands) technology was used for gene expression analyses by quantitative reverse transcription polymerase chain reaction (qRT-PCR, performed by Quintiles/Expression Analysis, Durham, NC)89. Standard TaqManTM Assays (Applied Biosystems/ThermoFisher Scientific, Foster City, CA) were used to assess the expression of 93 genes selected based on their selectivity and sensitivity to important hepatic receptors known to be modulated by environmental chemicals; importance in human hepatocyte functionality; and hepatotoxicity. […]
With `N=C(N)c1ccc(OCCCCCOc2ccc(C(=N)N)cc2)cc1` the AC50 was 73.6 µM (active).
`O=C1NS(=O)(=O)c2ccccc21` was tested, and the outcome was “inactive”.
With `CCCCC=O` the outcome was “inactive”.
`CN(Cc1cnc2nc(N)nc(N)c2n1)c1ccc(C(=O)N[C@@H](CCC(=O)O)C(=O)O)cc1` was tested, and the outcome was “inactive”.
With `O=C(CCCN1CCC(O)(c2ccc(Cl)cc2)CC1)c1ccc(F)cc1` the AC50 was 81.3 µM (active).
In the case of `CCCCc1oc2ccccc2c1C(=O)c1cc(I)c(OCCN(CC)CC)c(I)c1`, the AC50 is reported as 59.5 µM (active).
In the case of `CCCCCCCCCCCCOS(=O)(=O)O`, the AC50 is reported as 86.9 µM (active).
In the case of `CC(=O)Nc1ccc(O)cc1`, the outcome is reported as “inactive”.
`CCCCCCCCCCCCCCC` was tested, and the outcome was “inactive”.
For `CCCCC(CC)C(=O)O` (stereo not given), the outcome was “inactive”.
For `Cc1[nH]nc2c1N=C(c1ccccc1Cl)c1cc([N+](=O)[O-])ccc1N2`, the AC50 was 8.98 µM (active).
In the case of `CN(C)CCOC(c1ccccc1)c1ccccc1`, the outcome is reported as “inactive”.
In the case of `O=C(c1ccccc1)c1ccccc1`, the outcome is reported as “inactive”.
With `CS(=O)(=O)c1ccc([C@@H](CC2CCCC2)C(=O)Nc2cnccn2)cc1Cl` the AC50 was 61.8 µM (active).
With `CCC(C)c1ccccc1O` (stereo not given) the outcome was “inactive”.
